Experimental data taken from PubChem BioAssay AID1347165 (National Center for Advancing Translational Sciences (NCATS), 2019).
The whole screen tested about 220,000 compounds, of which about 5,700 (2.6%) were called active. Inconclusive results (about 18%) are left out. This is one part of a sample in which actives are shown more often than they occur. The call rests on the fitted dose curve; in most records, active means well fitted inhibition curve with a large enough effect; inconclusive means small, poorly fitted or top-dose-only effect; inactive means no such curve, though single readings can be large or run the other way.

target: Lysine-specific demethylase 5B (Homo sapiens) (UniProt Q9UGL1); assay: Primary screen for KDM5B Histone Demethylases FDH-coupled qHTS; conditions: FDH-coupled NADH fluorescence (FDH is formaldehyde dehydrogenase); series mostly up to 57.7 µM; activity change, negative = inhibition: at the top concentration; further: nearly all actives have a fitted effect of over 70% in size; on activity change, negative = inhibition: 0% is about no effect
Sequence (Q9UGL1 whole entry, looked up): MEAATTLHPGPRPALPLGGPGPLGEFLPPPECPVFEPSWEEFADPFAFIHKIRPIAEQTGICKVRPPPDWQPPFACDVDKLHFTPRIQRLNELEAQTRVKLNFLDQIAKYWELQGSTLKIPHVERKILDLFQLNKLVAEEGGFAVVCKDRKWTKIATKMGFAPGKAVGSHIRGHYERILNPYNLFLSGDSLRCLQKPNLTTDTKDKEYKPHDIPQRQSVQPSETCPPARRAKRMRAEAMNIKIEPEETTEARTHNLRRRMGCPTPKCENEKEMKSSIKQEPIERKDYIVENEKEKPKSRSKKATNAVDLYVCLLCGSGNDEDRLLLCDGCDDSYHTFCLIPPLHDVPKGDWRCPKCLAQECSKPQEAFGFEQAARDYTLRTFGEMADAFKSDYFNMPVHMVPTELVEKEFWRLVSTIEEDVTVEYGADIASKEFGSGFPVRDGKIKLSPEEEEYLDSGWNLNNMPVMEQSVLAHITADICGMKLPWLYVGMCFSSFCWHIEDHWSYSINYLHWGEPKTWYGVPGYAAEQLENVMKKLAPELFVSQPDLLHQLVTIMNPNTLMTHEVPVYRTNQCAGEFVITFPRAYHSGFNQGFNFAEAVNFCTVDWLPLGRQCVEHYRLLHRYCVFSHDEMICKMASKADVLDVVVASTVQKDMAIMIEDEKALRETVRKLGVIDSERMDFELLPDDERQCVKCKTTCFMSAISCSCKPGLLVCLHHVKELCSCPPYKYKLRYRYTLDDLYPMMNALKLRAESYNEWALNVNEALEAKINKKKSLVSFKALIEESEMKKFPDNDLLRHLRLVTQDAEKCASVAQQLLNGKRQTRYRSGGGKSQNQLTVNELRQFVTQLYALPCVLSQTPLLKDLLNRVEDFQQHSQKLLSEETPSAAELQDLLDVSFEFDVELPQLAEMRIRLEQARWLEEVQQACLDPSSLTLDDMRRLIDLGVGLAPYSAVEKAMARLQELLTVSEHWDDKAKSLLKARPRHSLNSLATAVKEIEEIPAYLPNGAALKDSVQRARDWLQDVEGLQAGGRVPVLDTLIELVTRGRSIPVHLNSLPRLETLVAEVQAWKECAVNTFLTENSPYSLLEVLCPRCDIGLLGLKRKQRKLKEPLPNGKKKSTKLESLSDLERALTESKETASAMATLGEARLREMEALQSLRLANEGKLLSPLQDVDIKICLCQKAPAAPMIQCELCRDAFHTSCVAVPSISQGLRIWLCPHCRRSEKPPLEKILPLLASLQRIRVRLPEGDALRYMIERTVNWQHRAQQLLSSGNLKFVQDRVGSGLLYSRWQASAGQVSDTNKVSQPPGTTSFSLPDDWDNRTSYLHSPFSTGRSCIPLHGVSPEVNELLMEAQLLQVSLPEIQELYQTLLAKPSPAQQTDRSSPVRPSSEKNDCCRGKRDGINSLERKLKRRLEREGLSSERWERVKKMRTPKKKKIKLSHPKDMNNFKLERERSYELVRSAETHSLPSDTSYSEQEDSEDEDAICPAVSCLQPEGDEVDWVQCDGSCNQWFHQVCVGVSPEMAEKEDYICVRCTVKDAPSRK
Source text: Assay Submitter (PI): Qin Yan, Ph.D. (Yale University) and Xiaodong Cheng, Ph.D. (MD Anderson) This project was funded as part of the NCI NEXT Program and Chemical Biology Consortium (CBC) The histone demethylases, KDM5A and KDM5B catalyze the demethylation of lysine 4 on histone H3 (H3K4me3/2). They are overexpressed in a variety of cancers and have been implicated in cancer cell growth, metastasis, drug resistance, and tumor growth. KDM5A is amplified and overexpressed in breast and gastric cancer; and is translocated in leukemia. While KDM5B is highly expressed in human mammary tumors and breast cancer cell lines, but not in normal adult breast tissue. Moreover, knockdown of KDM5B leads to upregulation of tumor suppressor genes, including BRCA1. The goal of this project is to employ qHTS to identify selective small molecule inhibitors of KDM5A/B demethylase activity to better understand the role of KDM5 in cancer and to develop novel therapies. We employed an FDH-coupled assay previously reported by Sakurai et al. to monitor in vitro KDM5 demethylase activity. Compounds showing dose response inhibition are re-acquired, validated, and tested for non-specific interference with the formaldehyde dehydrogenase (FDH) counterscreen. True inhibitors are validated using an AlphaLisa secondary screen, which employs an H3K4(me2-1)-specific antibody to monitor demethylation of a biotin-tagged H3K4(me3) peptide substrate. Inhibitors are profiled against KDM4A and KDM6A AlphaLisa counterscreens to determine level of demethylase specificity; and against the TruHits counterscreen to eliminate non-specific inhibitory activity on the AlphaLISA detection method. Selective inhibitors identified from the primary and secondary screening are tested in cells using immunofluorescence to monitor global H3K4 tri-methylation as a measure of KDM5A/B inhibition. Early Translation Branch (ETB) National Center for Advancing Translational Sciences (NCATS), Rockville, MD National Institute of Health (NIH), Bethesda, Maryland [1] Sakurai, M et al. A miniaturized screen for inhibitors of Jumonji histone demethylases. Mol Biosyst. 2010 Feb;6(2):357-64. doi: 10.1039/b912993f. Epub 2009 Oct 8.
Materials: 1536-well Black, solid bottom, medium binding assay plate is purchased from Greiner Bio-one. The enzymes (KDM5B) and substrate (H3K4me3/2) are provided by the principal investigators. The buffer for this assay is composed of 50mM HEPES at pH 7.5 with 0.01% Tween-20. FDH coupled Demethylase qHTS protocol: Three microliter enzyme mix (buffer + 200nM KDM5BDeltaAP final concentration) is dispensed into the assay plate using the BioRAPTR Flying Reagent Dispenser (FRD; […]). Compound (at various final concentration) and control solution is pin transferred to the assay plate using the Kalypsys 1536-pin tool apparatus. The assay plate is incubated for 10 min at room temperature followed by addition of 1uL substrate mix (buffer + 100uM ascorbic acid, 50uM ferrous ammonium sulfate, 12.5uM H3K4Me3, 25uM a-ketoglutarate, 0.25 mM NAD+, 0.25 U/mL formaldehyde dehydrogenase using the FRD yielding a total reaction volume of 4 uL. Initial fluorescence (Read1) is detected using the PerkinElmer ViewLux plate reader equipped with 340 nm excitation and 450 nm emission filters. The final fluorescence (Read2) signal is obtained after 30 min of room temperature incubation. Delta RFU is calculated (Read2 - Read1) and is used to generated dose response curves.
Potency means the concentration at half of the fitted maximal effect.

Row | Compound | Potency | activity change, negative = inhibition
1 | O=C1Nc2ccc(Br)cc2C(=O)N2CCN(C(=O)C3CCCCC3)C[C@H]12 | – | -26.5% [at 86.2 µM] (inactive)
2 | COc1ccc(-c2onc(C)c2C(=O)NCc2ccc3c(c2)OCO3)cc1 | – | -8.26% (inactive)
3 | COc1ccc(-c2noc(CCC(=O)Nc3ccn(C)n3)n2)cc1 | – | -1.76% (inactive)
4 | Cn1c(=O)c2c(nc(NCc3cccs3)n2Cc2ccc(F)cc2)n(C)c1=O | – | 12.8% (inactive)
5 | O=C(NC1(c2ccc(Cl)cc2)CCC1)c1cc(Cl)c[nH]1 | – | 4.6% (inactive)
6 | O=C(N[C@H]1CCOC[C@H]1C1CCOCC1)c1cccc2nccnc12 | – | -6.52% (inactive)
7 | Cc1ccc(C(=O)NCC(c2cccs2)N(C)C)cc1S(=O)(=O)N1CCOCC1 (configuration not stated) | – | -3.06% (inactive)
8 | CC(C)CC(=O)N1CCN(c2nnc3ccccn23)CC1 | 28.2 µM (active) | –
9 | O=C(c1ccccc1F)N1CCC(c2nn(-c3ccc(Cl)cc3)c(=O)[nH]2)CC1 | – | -1% (inactive)
10 | COCc1nnc(NC(=O)C2c3ccccc3C(=O)N(C3CCCC3)C23CCCC3)s1 (configuration not stated) | – | -17.5% (inactive)
11 | COc1ccc(C23NCCN2C(=O)c2ccccc23)cc1 (configuration not stated) | – | 34.4% (inactive)
12 | CCOC(=O)C1CCN(CC(O)c2cccc(C(F)(F)F)c2)CC1 (configuration not stated) | – | 9.21% (inactive)
13 | CN1CCN(Cc2ccc(Nc3ncc(-c4cccnc4)c4c3OCC4)cc2)CC1 | – | -29.8% [at 86.2 µM] (inactive)
14 | O=C(Nc1cccnc1)c1ccc2c(c1)OCCN(Cc1ncccn1)C2 | – | 7.08% [at 86.2 µM] (inactive)
15 | Cc1cc2oc(=O)cc(CN3CCN(S(=O)(=O)c4ccc5c(c4)OCCO5)CC3)c2cc1C(C)C | – | 9.68% (inactive)
16 | O=C(CCNc1c(-c2ccc(F)cc2)nc2cnccn12)Nc1ccc2c(c1)OCO2 | 25.1 µM (active) | –

Row | Compound | Potency | activity change, negative = inhibition
17 | O=C(CCNC(=O)c1cnccn1)Nc1ccccc1Cc1ccccc1 | – | 6.99% (inactive)
18 | CC(C)NC(=O)C1(CCO)CC12CCOCC2 (configuration not stated) | – | -10.3% (inactive)
19 | CCCCn1nc(C(=O)NC(CC)CC)c2ccccc2c1=O | – | 13.2% (inactive)
20 | c1ccc(-c2noc(-c3ccccc3OC3CCNC3)n2)cc1 (configuration not stated) | 20 µM (active) | –
21 | COC(=O)[C@@H]1Cc2c([nH]c3ccccc23)[C@H]2C[C@H](NCCNC(C)=O)C[C@@H](c3ccc(C)cc3)N21 | 17.8 µM (active) | –
22 | O=C(NCC1Cn2cccc2CN1Cc1ccccc1)c1ccco1 (configuration not stated) | 28.2 µM (active) | –
23 | CCn1ccc2cc(S(=O)(=O)N3CCC(C(=O)NCC4CCCO4)CC3)ccc21 (configuration not stated) | – | 24.8% (inactive)
24 | CCOc1ccc(-c2cc3c(=O)n(CC(=O)NCc4ccc(OC)cc4)ccn3n2)cc1 | – | -6.91% (inactive)
25 | CCOC(=O)C1CCN(C(=O)c2cccc(S(=O)(=O)N(CC)c3ccccc3)c2)CC1 | – | -3.52% (inactive)
26 | Cc1ccc(CNC(=O)c2cc(=O)c3ccc(C)c(C)c3o2)cc1 | – | 13.1% (inactive)
27 | O=C(NCc1nnc2ccccn12)C1NCCc2[nH]cnc21 (configuration not stated) | – | 0.217% (inactive)
28 | COc1ccc(OC)c2[nH]c(C(=O)NCC(=O)Nc3nc(C)cs3)cc12 | – | 29.2% (inactive)
29 | COc1ccc2c(COC(=O)c3cc4ccccc4cc3O)cc(=O)oc2c1 | – | -21.8% (inactive)
30 | COc1cccc(NC(=O)C2(C#N)CCCC2)c1 | – | 12.7% (inactive)
31 | O=C(NCCc1nc2ccccc2[nH]1)c1ccc(N2CCCN(Cc3ccccc3)C2=O)cc1 | – | 2.86% (inactive)
32 | CC(C)CNc1ccc2nnc(-c3ccccn3)n2n1 | 31.6 µM (active) | –
